From PubChem BioAssay (NCATS)
Values joined by “and” are separate entries in the source; they are usually repeats but may differ in a detail not shown here. Identical values can stand only once. Records with an inconclusive call do not appear. Active and inactive are the calls of the source. Unless noted, the call rests on the fitted dose curve; in most records, active means well fitted curve in either direction with a large enough effect (not every such curve was filed as active); inconclusive means small, poorly fitted or top-dose-only effect, or another doubt; inactive means flat fitted curve, though single readings scatter.

How the values were obtained:
[1] = AP1 Signaling Pathway (AID 357); details: ME-180 AP-1-bla reporter, EGF-induced, beta-lactamase ratio, 5 h;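 further: ME-180 reporter cells stimulated with EGF at its EC50 level; on the % scale 0 is the no-effect control and ±100 the full control effect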
In short: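 First, ME-180 AP-1-bla cells were cultured overnight at 37 °C in low-serum Opti-MEM. Next, titrated compounds with EC50 EGF were incubated 5 hours. Finally, CCF4 was added for 2.5 hours and the 460/530 nm ratio recorded.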

[2] = target: Cytochrome P450 1A2 (Homo sapiens) (UniProt P05177); test: p450-cyp1a2 (AID 410; calls by dose curve;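 further: -100% = full effect of reference inhibitor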); details: recombinant CYP1A2, luciferin-ME demethylation, luminescence; series mostly up to 57 µM
Cytochrome P450 1A2 (Homo sapiens), sequence (P05177 whole entry, looked up): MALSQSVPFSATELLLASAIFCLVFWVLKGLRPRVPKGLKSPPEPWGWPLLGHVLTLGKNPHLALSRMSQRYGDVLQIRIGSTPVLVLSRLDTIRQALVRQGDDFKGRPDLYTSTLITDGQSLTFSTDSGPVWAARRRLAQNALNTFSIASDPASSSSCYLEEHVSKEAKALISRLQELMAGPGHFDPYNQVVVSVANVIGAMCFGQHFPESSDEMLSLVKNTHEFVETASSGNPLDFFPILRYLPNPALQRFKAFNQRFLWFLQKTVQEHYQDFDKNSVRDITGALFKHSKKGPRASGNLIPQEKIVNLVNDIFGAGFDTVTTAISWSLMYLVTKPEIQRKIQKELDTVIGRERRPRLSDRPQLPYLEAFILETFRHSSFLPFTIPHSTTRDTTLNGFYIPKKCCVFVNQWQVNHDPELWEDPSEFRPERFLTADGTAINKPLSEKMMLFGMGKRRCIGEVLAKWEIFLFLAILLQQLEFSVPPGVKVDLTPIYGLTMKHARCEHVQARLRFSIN
In short: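 20nM CYP1A2 with 100uM Luciferin-ME (at Km) in 100mM KPO4; compound preincubated 10 min, NADPH regeneration added, 60 min at room temperature. Luciferin quantified by luminescence after detection reagent; normalized to 57 uM furafylline.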

[3] = NFAT Signaling Pathway (AID 444); details: Jurkat NFAT-bla M1, carbachol, beta-lactamase ratio, 5 h;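 further: carbachol stimulus at about its EC50 of 1 µM final; on the % scale 0 is the no-effect control and ±100 the full control effect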
In short: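 Read-out: CCF4 FRET ratio (460 nm/530 nm) after 1 h RT dye loading, used for %activity and AC50 from titration series. Cells: Jurkat NFAT-β-lactamase/M1 line, treated with compound plus 1 uM carbachol for 5 h, 37 °C.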

[4] = Stat Signaling Pathway (AID 446); details: ME-180 SIE beta-lactamase reporter, IL-6 stimulated, 5 h; series mostly up to 17.2 µM;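 further: ME-180 cervical cancer cells given 40 pM IL-6 alongside compound; SIE-controlled beta-lactamase reporter measured as 460/530 nm FRET emission ratio; on the % scale 0 is the no-effect control and ±100 the full control effect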
In short: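 ME-180 SIE-bla cells; overnight plating; cpd + IL-6 40 pM, 5 h, 37 C; LiveBLAzer 2.5 h RT; 460/530 nm emission ratio. Normalized to 300 pM IL-6 and 125 nM JAK inhibitor controls.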

[5] = target: Glucocorticoid receptor (Homo sapiens) (UniProt P04150); test: GR-GFP Redistribution (AID 450;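 active means compounds whose dose series gives a full or clear partial fitted curve of increased nuclear translocation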; further: potency means the concentration at half of the fitted maximal effect); details: U2OS GR-GFP nuclear translocation, laser cytometry, 2 h
Glucocorticoid receptor (Homo sapiens), sequence (P04150 whole entry, looked up, the tested form may be a part): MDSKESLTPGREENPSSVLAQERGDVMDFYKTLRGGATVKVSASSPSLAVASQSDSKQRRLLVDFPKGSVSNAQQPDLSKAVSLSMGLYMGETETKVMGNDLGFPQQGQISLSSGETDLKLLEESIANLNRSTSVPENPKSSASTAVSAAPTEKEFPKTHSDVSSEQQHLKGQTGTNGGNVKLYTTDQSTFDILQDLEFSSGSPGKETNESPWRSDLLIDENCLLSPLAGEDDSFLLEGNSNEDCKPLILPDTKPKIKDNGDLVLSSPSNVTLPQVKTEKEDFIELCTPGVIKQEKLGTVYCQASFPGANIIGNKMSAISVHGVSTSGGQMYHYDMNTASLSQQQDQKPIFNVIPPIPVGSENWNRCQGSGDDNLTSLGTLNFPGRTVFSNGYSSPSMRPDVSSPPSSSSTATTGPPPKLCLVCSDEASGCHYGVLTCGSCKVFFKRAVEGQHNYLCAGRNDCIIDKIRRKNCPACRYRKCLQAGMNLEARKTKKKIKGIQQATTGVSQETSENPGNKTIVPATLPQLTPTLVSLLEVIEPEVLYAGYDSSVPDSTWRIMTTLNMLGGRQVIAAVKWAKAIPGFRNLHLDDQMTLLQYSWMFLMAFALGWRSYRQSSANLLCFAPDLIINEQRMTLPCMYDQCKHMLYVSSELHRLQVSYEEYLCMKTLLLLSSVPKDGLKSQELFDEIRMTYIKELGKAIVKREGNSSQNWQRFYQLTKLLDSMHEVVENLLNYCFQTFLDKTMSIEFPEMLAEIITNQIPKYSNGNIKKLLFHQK

[6] = target: Glucocorticoid receptor (Homo sapiens) (UniProt P04150); test: GR-EFC Redistribution (AID 451; calls by dose curve; further: potency means the concentration at half of the fitted maximal effect); details: CHO-K1 GR-EFC translocation, beta-gal luminescence, 2 h
In short: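 Translocation of GR-ED fusion to nuclear EA restores b-gal, read by luminescence after 1 h room-temperature detection. Engineered CHO-K1 biosensor cells, 1,000/well, exposed 2 h at 37 C to titrations up to 46 uM final.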

[7] = target: Lysosomal acid glucosylceramidase (Homo sapiens) (UniProt P04062); test: Glucocerebrosidase-p2 (AID 348; in the data active means potency below about 10 µM; further: potency means the concentration at half of the fitted maximal effect); details: purified GBA, blue fluorogenic substrate, 40 min
Lysosomal acid glucosylceramidase (Homo sapiens), sequence (P04062 whole entry, looked up): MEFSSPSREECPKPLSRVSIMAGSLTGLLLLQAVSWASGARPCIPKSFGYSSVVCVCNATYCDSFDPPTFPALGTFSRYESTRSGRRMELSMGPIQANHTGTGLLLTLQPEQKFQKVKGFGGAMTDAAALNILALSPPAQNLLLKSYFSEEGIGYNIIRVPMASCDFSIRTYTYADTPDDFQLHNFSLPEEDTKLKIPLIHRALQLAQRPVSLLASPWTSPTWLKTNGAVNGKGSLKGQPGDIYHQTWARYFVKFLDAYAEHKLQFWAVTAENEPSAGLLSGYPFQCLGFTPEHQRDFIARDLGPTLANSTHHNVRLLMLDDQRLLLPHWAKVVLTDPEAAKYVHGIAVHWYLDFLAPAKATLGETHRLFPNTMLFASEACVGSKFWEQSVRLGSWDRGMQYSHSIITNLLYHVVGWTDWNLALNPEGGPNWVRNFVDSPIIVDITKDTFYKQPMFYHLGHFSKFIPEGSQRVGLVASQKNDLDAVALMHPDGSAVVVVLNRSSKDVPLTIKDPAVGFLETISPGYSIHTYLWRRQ
In short: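 Compounds titrated from 0.6 nM upwards against 0.2 nM enzyme in pH 5.9 citric acid/KH2PO4, taurocholate, tween-20; blue fluorogenic substrate 80 uM, 40 min room temperature, stopped and read Ex 365/Em 440 for AC50.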

O=c1n(CCCN2CCN(c3cccc(Cl)c3)CC2)nc2ccccn12
inactive: activity change, negative = inhibition ([1]; at 17.2 µM (top of the series)) -7.19% and -2.29% | activity change, negative = inhibition ([1]; at 38 µM (top of the series)) -2.63% | Potency [2] | activity change, negative = inhibition ([3]; at 17.2 µM (top of the series)) -9.78% | activity change, negative = inhibition ([3]; at 38 µM (top of the series)) -3.74% | outcome [4]

Clc1cccc(Cl)c1NC1=NCCN1
inactive: activity change, negative = inhibition ([1]; at 17.2 µM (top of the series)) -0.203% | activity change, negative = inhibition ([1]; at 38 µM (top of the series)) 4.79% | Potency [2] | activity change, negative = inhibition ([3]; at 17.2 µM (top of the series)) -11.5% | activity change, negative = inhibition ([3]; at 38 µM (top of the series)) -5.97% | outcome [4] | Potency [5] > 46 µM and > 20.6 µM | Potency [6] > 46 µM and > 20.6 µM

Nc1ccc(S(=O)(=O)Nc2ccnn2-c2ccccc2)cc1
inactive: activity change, negative = inhibition ([1]; at 17.2 µM (top of the series)) 1.79% | activity change, negative = inhibition ([1]; at 38 µM (top of the series)) 4.55% | Potency [2] | activity change, negative = inhibition ([3]; at 17.2 µM (top of the series)) -4.12% | activity change, negative = inhibition ([3]; at 38 µM (top of the series)) 1.19% | outcome [4] | Potency [5] > 46 µM and > 20.6 µM | Potency [6] > 46 µM and > 20.6 µM

CCCCNc1cc(C(=O)O)cc(S(N)(=O)=O)c1Oc1ccccc1
inactive: activity change, negative = inhibition ([1]; at 17.2 µM (top of the series)) 2.74% and -1.68% | activity change, negative = inhibition ([1]; at 38 µM (top of the series)) -1.83% | activity change, negative = inhibition ([3]; at 17.2 µM (top of the series)) 1.71% and -0.748% | activity change, negative = inhibition ([3]; at 38 µM (top of the series)) 7.04% | outcome [4]

N=c1nc(N2CCCCC2)cc(N)n1O
inactive: activity change, negative = inhibition ([1]; at 17.2 µM (top of the series)) -4.3% and 1.82% | activity change, negative = inhibition ([1]; at 38 µM (top of the series)) 2.17% | Potency [2] | activity change, negative = inhibition ([3]; at 17.2 µM (top of the series)) -4.8% | activity change, negative = inhibition ([3]; at 38 µM (top of the series)) 7.52% | outcome [4] | Potency [5] > 46 µM and > 20.6 µM | Potency [6] > 46 µM and > 20.6 µM

N[C@@H]1CONC1=O
inactive: activity change, negative = inhibition ([1]; at 17.2 µM (top of the series)) 4.13% and -17.2% | activity change, negative = inhibition ([1]; at 38 µM (top of the series)) 6.67% and -0.268% and -2.74% | Potency [2] | activity change, negative = inhibition ([3]; at 17.2 µM (top of the series)) -1.83% | activity change, negative = inhibition ([3]; at 38 µM (top of the series)) -6.1% and -4.54% and -4.29% | outcome [4] | Potency [5] > 46 µM and > 20.6 µM | Potency [6] > 46 µM and > 20.6 µM

CN1CCN(CCCN2c3ccccc3Sc3ccc(C(F)(F)F)cc32)CC1
inactive: Potency [7] > 11.4 µM | activity change, negative = inhibition ([1]; at 17.2 µM (top of the series)) 7.77% and 23.2% | activity change, negative = inhibition ([1]; at 38 µM (top of the series)) 29.9% | outcome [4] | Potency [5] > 46 µM and > 20.6 µM | Potency [6] > 46 µM and > 20.6 µM and > 9.22 µM

Nc1nc2ccc(OC(F)(F)F)cc2s1
inactive: activity change, negative = inhibition ([1]; at 17.2 µM (top of the series)) 7.09% and 1.61% | activity change, negative = inhibition ([1]; at 38 µM (top of the series)) -15% | activity change, negative = inhibition ([3]; at 17.2 µM (top of the series)) 0.982% and -0.48% | activity change, negative = inhibition ([3]; at 38 µM (top of the series)) 13.4% | outcome [4] | Potency [5] > 46 µM and > 20.6 µM | Potency [6] > 46 µM and > 20.6 µM
